{
  "source": "PubChem BioAssay",
  "data": [
    {"tested_on": "Plasmodium falciparum Sir2 (PF13_0152, Sir2A)", "experiment": "pfSir2 binders on small-molecule microarrays, primary screen, biochemical, small-molecule microarray, 635 nm fluorescence (AID 1098);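 further: score merges spot fluorescence intensity with its signal-to-noise ratio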", "conditions": "small-molecule microarray binding, fluorescence 635 nm; higher = more signal", "values": [
      {"smiles": "O=C1O[C@@H](c2ccccc2)[C@@H](c2ccccc2)N2[C@@H](c3ccc(O)cc3)[C@]3(C(=O)Nc4ccccc43)[C@@H](C(=O)Nc3nc4ccccc4s3)[C@H]12", "composite z-score": 1.38},
      {"smiles": "C=C(COC)/C(=C/C[C@@H](OC(=O)c1ccncc1)c1cccc(OCCO)c1)c1cnc2ccccc2c1", "composite z-score": -0.0365},
      {"smiles": "O=C1O[C@@H](c2ccccc2)[C@@H](c2ccccc2)N2[C@@H](c3ccccc3OCCO)[C@]3(C(=O)Nc4ccc(C#CCCO)cc43)[C@@H](C(=O)N3CCN(c4ncccn4)CC3)[C@H]12", "composite z-score": 0.879},
      {"smiles": "COC(=O)C[C@H]1O[C@]2(C(=O)N(C)c3ccccc32)[C@@H](C)[C@@H]1[Si](C)(C)c1ccc(C)cc1", "composite z-score": 0.486},
      {"smiles": "Cc1ccc(C(C)CC(O)C2C=CC3C(=O)N(c4ccccc4)C(=O)C3N2Nc2ccc(C(C)C)cc2)o1", "note": "(stereo not drawn)", "composite z-score": 0.938},
      {"smiles": "C[n+]1ccc(CCCO)cc1", "composite z-score": 0.365},
      {"smiles": "C=C(COC)/C(=C/C[C@@H](OC(=O)c1ccncc1)c1ccc(CO)o1)c1cnc2ccccc2c1", "composite z-score": 1.06},
      {"smiles": "CCOC(=O)[C@H]1C/C=C/C[C@H](C(=O)OCC)C(=O)O[C@H]2[C@@H](OC)O[C@H](CO)[C@@H](OC(=O)CCc3ccccc3)[C@@H]2OC1=O", "composite z-score": 0.254},
      {"smiles": "CCCCC(=C=CC[C@@H](O)c1ccc(OCCO)cc1)C[C@@H](O)COCc1ccccc1", "composite z-score": 1.27},
      {"smiles": "CCCc1cccc(=O)o1", "composite z-score": 0.521},
      {"smiles": "COCC(=C=CC[C@H](O)c1ccc(OCCO)cc1)C[C@H](O)COCc1ccccc1", "composite z-score": 1.56},
      {"smiles": "O=C(NC1CC1)[C@@H]1c2ccccc2C(=O)N(Cc2ccccc2)[C@H]1c1ccc(CO)cc1", "composite z-score": 1.73},
      {"smiles": "COCCOC(=O)N1C(=O)[C@@]2(c3cc(C#CC4=CCCCC4)ccc31)[C@H](C(=O)N1CCN(c3ncccn3)CC1)[C@H]1C(=O)O[C@H](c3ccccc3)[C@H](c3ccccc3)N1[C@@H]2c1ccc(O)cc1", "composite z-score": 0.827},
      {"smiles": "O=C1C2C=CC(C(O)c3cc(C(F)(F)F)cc(C(F)(F)F)c3)N(Nc3ccc([N+](=O)[O-])cc3)C2C(=O)N1c1ccccc1", "note": "(stereo not drawn)", "composite z-score": 0.905},
      {"smiles": "C=CCOC(=O)[C@@H]1[C@H]2C(=O)O[C@H](c3ccccc3)[C@H](c3ccccc3)N2[C@H](c2ccc(OCCOC(=O)[C@H]3C[C@H]4C(=O)N[C@@H](CCCCNC(C)=O)C(=O)N4[C@H]3c3cccc(OCCO)c3)cc2)[C@@]12C(=O)Nc1ccc(I)cc12", "composite z-score": 1.52},
      {"smiles": "COC(=O)[C@@]1(Cc2ccccc2)[C@H]2c3cc(C(=O)N4CCCC4)n(C[C@H](O)CO)c3C[C@H]2CN1C(=O)c1ccccc1", "composite z-score": 1.06},
      {"smiles": "COCCCNC(=O)[C@]1(CCC(=O)OC(C)(C)C)N=C(c2ccc(OCCCO)cc2)O[C@@H]1c1ccccc1", "composite z-score": 1.31},
      {"smiles": "COCCOC(=O)N1C(=O)[C@@]2(c3cc(C#CC4=CCCCC4)ccc31)[C@H](c1ccccc1OCCO)N1[C@H](c3ccccc3)[C@H](c3ccccc3)OC(=O)[C@H]1[C@@H]2C(=O)N1CCc2cc(OC)c(OC)cc2C1", "composite z-score": 0.162},
      {"smiles": "CC(C)(C)OC(=O)CC[C@]1(C(=O)N2CCOCC2)N=C(c2ccc(OCCCO)cc2)O[C@H]1c1ccccc1", "composite z-score": 1.65},
      {"smiles": "COCCOC(=O)N1C(=O)[C@@]2(c3cc(C#CC4=CCCCC4)ccc31)[C@H](c1ccc(O)cc1)N1[C@H](c3ccccc3)[C@H](c3ccccc3)OC(=O)[C@H]1[C@@H]2C(=O)Nc1nc2ccccc2s1", "composite z-score": 1.56},
      {"smiles": "CC1CC/C=C\\[C@H]2OC34C=CCN(c5ccc6ccccc6c5)C(=O)[C@H]3N(C(CO)C(C)C)C(=O)[C@@H]4C2C(=O)O1", "note": "(stereo partly drawn)", "composite z-score": 0.675},
      {"smiles": "CC(C)CNC(=O)[C@@H]1c2ccccc2C(=O)N(Cc2cc(F)cc(C(F)(F)F)c2)[C@H]1c1ccc(CO)cc1", "composite z-score": 0.311},
      {"smiles": "C=C[C@H](COC(C)=O)NS(=O)(=O)c1ccc(Br)cc1", "composite z-score": 0.786},
      {"smiles": "CC(C)CN1C(=O)[C@@]2(Cc3ccccc31)c1ccccc1C(=O)N(Cc1ccccc1C(F)(F)F)[C@H]2c1ccc(CO)cc1", "composite z-score": 0.957},
      {"smiles": "O=C(CS)NCCCCCCNC(=O)[C@H]1C[C@H]2C(=O)N[C@@H](Cc3ccccc3)C(=O)N2[C@H]1c1cccc(OCCO)c1", "composite z-score": 1.62},
      {"smiles": "CCOC(=CC(=O)OC)CC(O)c1cccc(Cl)c1", "note": "(stereo not drawn)", "composite z-score": 0.971},
      {"smiles": "O=C1C[C@]2(c3ccc([N+](=O)[O-])cc3)C(=O)N(Cc3ccccc3)c3cc(CO)ccc3[C@H]2N1CC12CC3CC(CC(C3)C1)C2", "composite z-score": -1.44},
      {"smiles": "C=CCN1C(=O)[C@@]2(O[C@@H](CCO)[C@H]([Si](C)(C)c3ccc(OC)cc3)[C@H]2C)c2cc(N3C(=O)c4ccccc4Oc4ccccc43)ccc21", "composite z-score": 1.07}
    ]}
  ]
}
